In all, about 69,000 compounds went through this assay and about 8,600 (12%) showed an effect of 50% or more. What follows is part of a selection rich in strong results, with near analogues and random picks from the rest.
test system: Plasmodium berghei; experiment: Screen against P. berghei liver stage (PbLuc), transformed with Luciferase, at 10uM; format: functional, HepG2; conditions: tested at 10 uM

| SMILES | INHIBITION [%] |
| --- | --- |
| c1ccc(CN2CCc3c(CNc4nccs4)n[nH]c3C2)nc1 | 34.4 |
| CC(=O)N1CCCN(C(=O)NC(C)c2csc3ccccc23)CC1 (configuration not stated) | 21.8 |
| CSc1nsc(NC(=O)N2CCc3ccccc3C2)n1 | 16.5 |
| Cc1nc2cc(C(=O)N3C[C@@H](C(=O)O)[C@H](C4CC4)C3)ccc2[nH]1 | 29.8 |
| CCOCCN1CCN(CCCS(C)(=O)=O)CC1C (configuration not stated) | -52.5 |
| N#Cc1csc(CNCCOc2ccc(Cl)cn2)c1 | 4.35 |
| CN1CCC(n2nc(CC3CC3)nc2-c2ccc(F)cc2Cl)CC1 | 34.9 |
| COc1ccc(-n2ccc(C(=O)NCCn3ccnc3)n2)cc1 | 5.9 |
| Cc1noc(C)c1-c1n[nH]c2c1CN(S(=O)(=O)c1cccnc1)CC2 | 23.3 |
| CCc1noc(CNc2cc(F)ccc2OCC2CCCO2)n1 (configuration not stated) | 1.81 |
| Cc1noc(C)c1C(=O)N(C)C(C)c1cccnc1 (configuration not stated) | 79 |
| Cc1ccccc1CC1(C(=O)O)CCCN(c2ncnc3[nH]ccc23)C1 (configuration not stated) | 25.5 |
| CCCN1CCC(NC(=O)c2csc(C)c2C)CC1 | 64.4 |
| CNC(=O)CN1CC[C@H]2CN(C(=O)c3cccc(C)c3)C[C@H]2C1 | 8.52 |
| CCOCCCNc1nc(O)cc(C2CC(=O)N(C)C2)n1 (configuration not stated) | 56.9 |
| CCC1CCCCCN1C(=O)c1cc(C#N)c(SC)[nH]c1=O (configuration not stated) | 49.9 |
| Cc1ccc(CN2CCC3(CC2)COCCN3S(C)(=O)=O)o1 | 11.6 |
| CC(=O)N1CCc2c(nc(N(C)C)nc2NCCc2cccs2)C1 | 63.8 |
| Cc1nc(-c2ccccc2)sc1CSC(C)C(N)=O (configuration not stated) | -48.3 |
| CC1CCC(NS(=O)(=O)CC(=O)Nc2ccccc2N2CCCC2)CC1 (configuration not stated) | -52.2 |
| O=C1N(CC2CCCC2)CCC12CCN(c1ncc(F)cn1)CC2 | 8.74 |
| Cc1cc(C(=O)NS(=O)(=O)Cc2ccon2)c(C)n1C(C)C | 56.1 |
| CCc1ocnc1C(=O)N1CCCC1c1noc(C2CC2)n1 (configuration not stated) | 34.2 |

| SMILES | INHIBITION [%] |
| --- | --- |
| CC(C)n1cc(CN2CCCN(C(=O)C(C)n3cccn3)CC2)cn1 (configuration not stated) | 38.5 |
| CCCN1CCC(CNC(=O)C2(c3cc(C)cc(C)c3)CCC2)C1 (configuration not stated) | 25.1 |
| CNc1nc(C(=O)N2C[C@@H]3CCN(C)[C@@H]3C2)cs1 | 55 |
| CCOc1ccc(C(C)Nc2ncnc3c2CCNC3)cc1OCC (configuration not stated) | 47.9 |
| CC(C)N(CCNCc1ccc(C#N)cc1)C1CC1 | -8.45 |
| COc1ccccc1CN(C)C(=O)CN1CC(n2nc(C)cc2C)C1 | 89.4 |
| Cc1cc(NC(=O)CN2CCCC2Cn2nc(C)nc2C)n(C)n1 (configuration not stated) | 38.8 |
| CCn1cnnc1CNC(=O)N1CCCC1 | -3.2 |
| CC(=O)NC1CCN(c2ccnc(C3CCNCC3)c2)CC1 | 2.55 |
| Cc1cccc(CN2CCc3c(nc(N4CCCCC4C)[nH]c3=O)C2)n1 (configuration not stated) | 18.2 |
| CC(=O)N(Cc1c(F)cccc1F)C1CCCC1 | 58.3 |
| O=S(=O)(c1ccccc1)N1CCOCC(Cc2cccnc2)C1 (configuration not stated) | 9.05 |
| CCc1cnccc1C(=O)Nc1ccc(C(N)=O)nc1 | 25.1 |
| CC(C)c1cc(C(=O)N2CCCC2c2nc(-c3ccccc3)no2)[nH]n1 (configuration not stated) | 55.5 |
| COc1ccccc1C1(C(=O)N2CCCC(c3cc(C)[nH]n3)C2)CC1 (configuration not stated) | -14.6 |
| CCC(CNC(=O)c1cncc(Br)c1)N1CCc2ccccc2C1 (configuration not stated) | 66.3 |
| O=C(c1cccnc1)N1CCC2(CCN(C(=O)N3CCCC3)CC2)C1 | 61.1 |
| Cc1nc2sccn2c1CN(CCCN(C)C)Cc1ccccn1 | -12.5 |
| Cn1cccc(NC(=O)NCCOCc2ccccc2)c1=O | 28.5 |
| O=C(CCN1CCOCC1)NC1CCCN(CC2CCCCC2)C1 (configuration not stated) | 1.37 |
| CN(Cc1cccc(-n2cccn2)c1)Cc1c[nH]cn1 | 35.05 |
| O=C(NC[C@]12COC[C@H]1CN(Cc1nccs1)C2)c1cscn1 | 47.9 |
| Fc1cnc(N2CCCC3(CCN(Cc4ccsc4)C3)C2)nc1 (configuration not stated) | 43.8 |

| SMILES | INHIBITION [%] |
| --- | --- |
| Cc1nc(CNC2CCN(Cc3ccccc3)C2)sc1C (configuration not stated) | 47.9 |
| Cc1nnc(CN(Cc2ccco2)Cc2cccc3c2OCO3)n1C | -16.4 |
| NC(=O)CN1CCC(c2cc(C(F)(F)F)n3ccnc3n2)CC1 | 30.8 |
| O=C(c1coc(COc2cccc3cnccc23)n1)N1CCCCCC1 | 84.1 |
| CNC(=O)[C@H]1C[C@H]2OCC[C@H]2N(Cc2cccc3ccccc23)C1 | -6.32 |
| OCCN1CCC(F)(F)C2(CCN(c3cccnc3)C2)C1 (configuration not stated) | 60.2 |
| Cc1noc(C)c1-c1cncc(C2CCCN2Cc2c[nH]cn2)n1 (configuration not stated) | 32.8 |
| O=C(O)COc1ccc(CN2CCCC(CCc3ccccc3)C2)cc1 (configuration not stated) | 28.5 |
| CNC(=O)c1ccc(NC(=O)NC(C)CCc2cccn2C)c(C)c1 (configuration not stated) | 23.7 |
| Cc1cccc(-c2cc(C(=O)O)sn2)c1 | -12.1 |
| CCN(C)c1ncnc2c1CCN(C(=O)N(C)C)CC2 | -64.7 |
| Cc1cc(C)c(CNC(=O)NCc2ccc(F)cc2)c(=O)[nH]1 | 27.6 |
| Cc1ncsc1CNCC(C)c1nc2ccccc2o1 (configuration not stated) | 50 |
| CC(=O)N1CCCC2(C1)CN(C(=O)c1ccncc1)CCO2 (configuration not stated) | 27.6 |
| CC(NC(=O)CNc1cc2c(cc1Cl)NC(=O)CO2)c1ccco1 (configuration not stated) | 17.1 |
| Cc1ccc(-c2ccc(CC3NCCN(C)C3=O)cc2)cc1 (configuration not stated) | 29.2 |
| CC1c2ncc(CNC(=O)C3CC3)n2CCN1Cc1ccccn1 (configuration not stated) | -88.3 |
| CCS(=O)(=O)c1ccccc1N1CCC(N)CC1 | 31.8 |
| CNC(=O)c1cc2c(s1)CCN(C(=O)CCC1CCCN(C)C1)C2 (configuration not stated) | 42.6 |
| CCc1nc(CC(=O)N2CCCC2Cn2cccn2)cs1 (configuration not stated) | 2.61 |
| CC(=O)N1CCC(NC(=O)N(C)Cc2c(C)noc2C)CC1 | -35.61 |
| COc1ccc(CCCNCc2c(C)nn(C)c2N(C)C)cc1OC | 45.7 |
| Cn1cccc1C(=O)N1CCC2(CCCN(CC3CCC3)C2=O)C1 (configuration not stated) | 53.6 |

| SMILES | INHIBITION [%] |
| --- | --- |
| Cc1cc(C)c2nc(CN3CCC(CN)C3)cc(O)c2c1 (configuration not stated) | -8.75 |
| COc1ccccc1N1CCN(Cc2nccc(OC)c2OC)CC1=O | 40.7 |
| Cc1c(C(=O)NCC2CCCO2)nnn1-c1cccc2c1CCN(C)C2 (configuration not stated) | 29.2 |
| O=C(NCc1sc2ccccc2c1Cl)c1cc2n(n1)CCNC2 | 25.1 |
| Cc1nc2ccccc2nc1NCc1nnc2n1CCC2 | 52.9 |
| COCCN1C[C@@H]2CC[C@H]1CN(Cc1cc(=O)c3cc(C)ccc3[nH]1)C2 | -23.5 |
| O=S(=O)(CCN1CCCCC1Cn1cccn1)c1ccccc1 (configuration not stated) | 25.8 |
| CC(C)(O)CCc1cccc(C(=O)NCCC2=CSC3=NCCCN23)c1 | 31.2 |
| CC(=O)N1CC2(CCCCN2Cc2ccc(Cl)cc2)Cc2ccccc21 (configuration not stated) | 59 |
| O=C1OCCC1N1CCN(c2ccc(O)cc2)CC1 (configuration not stated) | 43.1 |
| Cn1ncc2c(NCC3CCCN3c3cccnn3)ncnc21 (configuration not stated) | 21.5 |
| CC(C)Cc1noc(-c2ccc(NCc3noc(C(C)C)n3)nc2)n1 | -26 |
| Fc1ccc(CNCCn2cccn2)c(F)c1 | -13.3 |
| NCc1cn(CC2CCCN(C(=O)NCc3ccc(Cl)cc3)C2)nn1 (configuration not stated) | 45.8 |
| CCCc1cc(C(=O)N(C)Cc2cccc3cnccc23)n(C)n1 | 6.33 |
| Cc1cccc(C(C)NCC2CCS(=O)(=O)CC2)c1 (configuration not stated) | 64.4 |
| C=C(C)Cn1nc(C)c(CN2CCN(C3CCCCC3)C(=O)C2)c1C | 13.85 |
| CN(Cc1cc2n(n1)CCN(C(=O)c1cccnc1)C2)Cc1nccs1 | -10.6 |
| c1ccc(OCC2CC3(CCN(c4ncccn4)CC3)CO2)nc1 (configuration not stated) | -34 |
| Cc1cccc(CN2C[C@@H]3C[C@H](C(=O)NCc4cccnc4)[C@H](C2)O3)c1 | 21.6 |
| CCc1cc(NCC(O)CN2CCCC2)ncn1 (configuration not stated) | 18.5 |
| CC(c1cc(F)ccc1F)N(C)C(=O)NCc1ccnc(N(C)C)c1 (configuration not stated) | 21.6 |
| CN(C)CC(=O)N1CCN(CC(O)c2ccc(F)cc2)CC1 (configuration not stated) | -11.4 |

| SMILES | INHIBITION [%] |
| --- | --- |
| CN(c1ccccc1)c1ccc(CC2CCCN(CCO)C2)nn1 (configuration not stated) | 16.5 |
| Cc1ccc(OCCC(=O)N(C)CC(=O)Nc2cc(C)on2)c(C)c1 | 52.2 |
| CC1CCCN(Cc2cccc(C(=O)Nc3nccs3)c2)C1 (configuration not stated) | -37.8 |
| CC(C)(C)CC(=O)NCC(=O)Nc1ccn(Cc2ccncc2)n1 | -12.4 |
| OC1CCN(Cc2c(-c3ccco3)[nH]c3ncccc23)CC1 | 32.3 |
| CCN(CC)S(=O)(=O)N1CCCN(CC(=O)NC(C)C)CC1 | 57.2 |
| Cn1cc(CN(C(=O)c2ccc(O)c(Cl)c2)C2CC2)cn1 | 21.3 |
| COC(=O)CNC(=O)c1sc(-c2ccc(Cl)s2)nc1C | -58 |
| CCC(NC(=O)Nc1ccc(OC)c(C)c1)c1ccncc1 (configuration not stated) | 26.6 |
| Cc1ccccc1CN(CCN(C)C)Cc1ccccc1C(=O)O | 2.18 |
| Cc1nc(CSCCC(=O)Nc2cccc(N3CCNC3=O)c2)cs1 | -24.6 |
| CC(=O)Nc1ccc(OCc2noc(C(=O)N3CCCCCC3)n2)cc1 | 64.7 |
| O=c1[nH]c2ccc(S(=O)(=O)N(CCO)Cc3ccncc3)cc2[nH]1 | 17.5 |
| COCCN1C[C@@H]2[C@@H](OC)CCN(Cc3ccc(C)o3)[C@@H]2C1 | 15.4 |
| CNC(=O)c1n[nH]c2c1C(c1cccc3nsnc13)CC(=O)N2 (configuration not stated) | 46.9 |
| Cc1nc(-c2cccnc2)ncc1C(=O)N1CCCC(N(C)C)CC1 (configuration not stated) | 21.6 |
| O=C(N[C@@H]1CC[C@@H](N2CCCC2)[C@@H]1O)c1cc2cccc(F)c2[nH]1 | -0.232 |
| COC(=O)c1cc(C)nc(N2CCN(Cc3cc(C(C)C)no3)CC2)n1 | 23.1 |
| CC1CN(CC(=O)Nc2ccncc2)CCN1Cc1nccn1C (configuration not stated) | 8.9 |
| O=S(=O)(c1cccs1)N1CCCn2cnc(CN3CCCC3)c2C1 | -11.9 |
